# According to PMC4552634, “A New Set of Chemical Starting Points with Plasmodium falciparum Transmission-Blocking Potential for Antimalarial Drug Discovery” (PLoS ONE, 2015):
# Read-outs that look alike come from different tables or passages of the source. Among all 13,000 compounds or so, about 3,200 (25%) showed an effect of 50% or more. The list shows a part of the results.
# Test system: P. falciparum stage V gametocytes
# Design: BacTiter-Glo ATP luminescence viability of purified stage V gametocytes in 384-well plates, per cent inhibition versus DMSO
# Settings: 48 h, 5 µM, inhibitor
SMILES,% Inhibition [%],% Inhibition (% Inhibition) [%]
Cc1cccc(NC(=O)Nc2cccc(-c3ccc(-c4nc5ccc(C(F)(F)F)cc5[nH]4)cc3)c2)c1 [TCMDC-133305],4.928,–
Cc1ccccc1C1CCN(C2CCC(NC(=O)c3ccc4c(c3)-c3nocc3C(C)O4)CC2)CC1 (stereo not shown) [TCMDC-134101],-36.23,–
COc1cccc(CN2CCCC(CCC(=O)Nc3ccc(C(F)(F)F)cc3)C2)c1O (stereo not drawn) [TCMDC-124616],-32.93,–
Cc1ccc(-n2nc(C)c3c2NC(=O)CSC3c2ccsc2)cc1 (stereo not shown) [TCMDC-124763],18.54,–
Cc1cccc(Oc2cccc3[nH]nc(N)c23)c1 [TCMDC-131935],-73.01,–
COc1ccc(NC(=O)CCNc2cc(C)nc(NCCc3ccccc3)n2)cc1 [TCMDC-134770],41.15,–
COc1cc2nc(N3CC(C)N(C(=O)Cc4ccc(-c5ccccc5)cc4)C(C)C3)nc(N)c2cc1OC (stereo not drawn) [TCMDC-138153],71.85,–
CC(C)NCc1ccc(-c2cccc(-c3nc4ccc(C(F)(F)F)cc4[nH]3)c2)cc1 [TCMDC-132739],37.23,–
Clc1cccc(C23N=C(Nc4nc5ccccc5[nH]4)NC2(c2ccccc2)NC(Nc2nc4ccccc4[nH]2)=N3)c1 (stereo not shown) [TCMDC-139089],3.895,–
O=C(Nc1ccccc1)c1cnc[nH]1 [TCMDC-123941],-10.44,–
CS(=O)(=O)N1CC2(CCN(CCC(NC(=S)Nc3ccccc3)c3ccc(Cl)c(Cl)c3)CC2)c2ccccc21 (stereo not shown) [TCMDC-141770],57.16,–
COc1nc2c(N3CCN(CCNCc4ccc5c(n4)NC(=O)CO5)CC3)ccnc2cc1F [TCMDC-135208],-25.48,–
NC(=O)c1ccc2[nH]cc(C3CCN(CC4CCC(NC(=O)/C=C/c5ccc(Cl)c(Cl)c5)CC4)CC3)c2c1 (stereo not shown) [TCMDC-139886],–,70.38
Oc1ccc(CN2CCN(CCOC(c3ccc(F)cc3)c3ccc(F)cc3)CC2)cc1Cl [TCMDC-135691],8.088,–
CC(C)(C)c1ccc(NC(=O)c2ccc(CN3CCCN(Cc4cccc(C#N)c4)CC3)cc2)cc1 [TCMDC-136430],8.252,–
O=C(Cc1ccc[n+]([O-])c1)Nc1cccc(-c2cccc(-c3nc4cc(F)ccc4[nH]3)c2)c1 [TCMDC-136989],-50,–
COCCNCc1cccc(-c2ccc3c(Nc4cc(O)c(Cl)cc4F)ccnc3c2)c1 [TCMDC-138429],38.53,–
c1ccc2[nH]c(-c3ccc(-c4ccc(CNCCc5ccncc5)cc4)s3)nc2c1 [TCMDC-132843],-16.65,–
Cc1cc(Cl)c(S(=O)(=O)N2CCc3ccccc32)cc1OCC(=O)NC1CCCCC1 [TCMDC-124369],-19.22,–
COc1cc2ncnc(Nc3ccc(OCc4ccccc4Br)c(Cl)c3)c2cc1OC [TCMDC-131913],20.89,–
O=C(/C=C/c1ccc(Cl)c(Cl)c1)NC1CCC(CN2CCC(c3c[nH]c4cc(C(F)(F)F)ccc34)CC2)CC1 (stereo not shown) [TCMDC-139868],–,4.839

SMILES,% Inhibition [%],% Inhibition (% Inhibition) [%]
CS(=O)(=O)Cc1ccc(Nc2nccc(-c3c(-c4cccc(NC(=O)C5CCCCC5)c4)nn4ncccc34)n2)cc1 [TCMDC-135812],-14.86,–
Cc1ccc2[nH]cc(C3CCN(CC4CCC(NC(=O)/C=C/c5ccc(Cl)c(Cl)c5)CC4)CC3)c2c1 (stereo not shown) [TCMDC-139629],–,74.07
Cc1c(C(=O)C2CC2CN2CCC(N3CCCC3)CC2)sc2ccccc12 (stereo not shown) [TCMDC-132577],31.52,–
CCOC(=O)c1ccc(NC(=O)Nc2ccc(-c3ccc(-c4nc5cccc(C)c5[nH]4)s3)cc2)cc1 [TCMDC-133259],-10.61,–
CCc1c(CCNCC/C=C/CCNCCc2ccc(OC)c(OC)c2CC)ccc(OC)c1OC [TCMDC-132062],100.4,–
c1ccc(-c2nc(Nc3ccncc3)sc2-c2ccccc2)cc1 [TCMDC-139027],-36.52,–
COc1ccc2nccc([C@@H](O)CNCCCN(C)CCOc3cc(F)cc(F)c3)c2c1 [TCMDC-141051],75.1,–
Cc1cc(Nc2ccncc2)n2nc(C)c(-c3ccccc3Cl)c2n1 [TCMDC-124918],99.62,–
COc1ccc(Nc2nc(N/N=C/c3ccc(-c4ccc([N+](=O)[O-])cc4)o3)nc(Nc3ccccc3)n2)cc1 [TCMDC-124187],17.9,–
CCCCCCC(C)c1cc(OCCN(CC)CC)c2c(c1)OC(C)(C)C=C2c1ccncc1 (stereo not drawn) [TCMDC-131641],78.51,–
CN1CCCC(COc2cc3c(cc2Br)CCN3C(=O)Nc2ccc(-c3ccncc3)c(Cl)c2)C1 (stereo not drawn) [TCMDC-139230],96.61,–
NC(=O)c1ccc2[nH]cc(C3CCN(CC4CCC(NC(=O)/C=C/c5ccc(Cl)c(Cl)c5)CC4)CC3)c2c1 (stereo not shown) [TCMDC-139885],–,5.306
CCc1ccc(OCCCON2C(N)=NC(N)=NC2(C)C)cc1 [TCMDC-131321],2.956,–
CCCCCCCCc1[nH]c(C)c(Br)c(=O)c1Br [TCMDC-137433],43.41,–
CCOc1ccc(C(C)NC(=O)c2ccc(OC)c(Br)c2)cc1OCC (stereo not shown) [TCMDC-124876],88.58,–
NC(Cc1ccc(Cl)cc1)=NCCN1CCCCCC1 [TCMDC-137727],39.5,–
O=C(O[C@@H]1CN[C@H](C#Cc2cc3c(Nc4ccc5c(cnn5Cc5ccccc5)c4)ncnc3s2)C1)N1CCCC1 [TCMDC-135376],21.76,–
CCc1ccc(C2=Nn3c(nnc3-c3cccs3)SC2)cc1 [TCMDC-124336],80.16,–
Cn1c(NC(=O)C2CCCN(C(=O)c3ccc(O)c(-c4ccc(Cl)c(Cl)c4)c3)C2)nc2ccccc21 (stereo not shown) [TCMDC-140896],30.61,–
Cc1c(Cl)cccc1NC(=S)NN=Cc1ccccn1 [TCMDC-125487],106.6,–
Cc1nc(NCCCn2ccnc2)cc(-c2cncc(-c3ccc(OC(F)(F)F)cc3)c2)n1 [TCMDC-125423],9.398,–

SMILES,% Inhibition [%],% Inhibition (% Inhibition) [%]
CN1CCN(S(=O)(=O)c2cccc(Nc3nccc(N(C)c4ccc5c(c4)nc(NC(=O)c4cccs4)n5C)n3)c2)CC1 [TCMDC-134378],79.98,–
COc1ccccc1N1CCN(CCCCNC(=O)c2ccc(NC(=O)c3ccc(C(F)(F)F)cc3)cc2)CC1 [TCMDC-138110],-20.18,–
O=S(=O)(NCCN1CCCC1)c1ccc(-c2cccc(CNCCc3cccs3)c2)cc1 [TCMDC-132374],64.21,–
Cc1cccc2nc(-c3ccc(-c4cccc(NC(=O)Nc5ccc(Cl)cc5)c4)s3)[nH]c12 [TCMDC-133175],74.56,–
Cc1ccc2[nH]cc(C3CCN(CC4CCC(NC(=O)/C=C/c5ccc(Cl)c(Cl)c5)CC4)CC3)c2c1 (stereo not shown) [TCMDC-139630],–,-23.48
COc1ccc(S(=O)(=O)NCCC2CCN(CCCCCNC(=O)C=Cc3ccc(Cl)c(Cl)c3)CC2)cc1 [TCMDC-139584],28.62,–
O=C(Nc1ccnc(N2CC3CC2CN3Cc2cccc(O)c2)c1)c1ccc(F)cc1 (stereo not drawn) [TCMDC-134956],-60.26,–
Cn1cnc2c(Nc3ccncc3)nc(-c3ccc4c(c3)OCO4)nc21 [TCMDC-141274],36.93,–
O=C(/C=C/c1ccc(Cl)c(Cl)c1)NC1CCC(CN2CCC(c3c[nH]c4cc(C(F)(F)F)ccc34)CC2)CC1 (stereo not shown) [TCMDC-139869],–,50.13
Cc1cccc2nc(-c3ccc(-c4ccc(CN5CCCCC5)cc4)s3)[nH]c12.O=C(O)C(F)(F)F [TCMDC-133902],-19.5,–
CN=C(N)c1ccc(NC(=O)c2ccc(C(=O)Nc3ccc(C(N)=NC)cc3)cc2)cc1 [TCMDC-137214],-8.132,–
Cc1cnc(Nc2cccnc2)nc1Nc1ccccc1C(=O)NC(C)C [TCMDC-134207],8.943,–
Cc1cc(N2CCCCC2)nc2ccc(NC(=O)c3cccc([N+](=O)[O-])c3)cc12 [TCMDC-124423],6.095,–
Cc1[nH]c(C)c(-c2ccc(Br)cc2)c(=O)c1Br [TCMDC-137537],28.95,–
CC/N=C(/NCCCCCCN/C(=N/CC)NCc1ccccc1)NCc1ccccc1 [TCMDC-137726],-33.37,–
CN(C)CCOc1cc(NC(=O)/C=C/c2cccc3ccccc23)ccc1I [TCMDC-139119],42.15,–
CC(C)N1CCC(N(Cc2ccc(-c3ccc(C(F)(F)F)cc3)cc2)C(=O)Cn2c(SCc3cccc(F)c3F)cc(=O)c3ccccc32)CC1 [TCMDC-141157],117.9,–
CCN(CC)Cc1cc(Nc2ccnc3cc(Cl)ccc23)ccc1O [TCMDC-123932],-15.23,–
O=C(Nc1cccc(CN2CCN(C(=O)c3cccs3)CC2)c1)c1cccs1 [TCMDC-136329],33.24,–
